Source: the supplement of paper PMC10037445
The full ranking holds about 2,900 compounds; the median of “NF-kB SEAP reporter activity, fold change vs agonist alone” is about 0.99, and the highest 2% start at about 2.6. What follows is part of a selection rich in the highest values, with near analogues and random picks from the rest.

Assays:
RAW-Dual [1] = test: NF-kB SEAP reporter activity, fold change vs agonist alone; higher = enhanced NF-kB activity; settings: library stock concentration (final ~1000-fold dilution): 10 mM
Summary of the method: (§1)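 Supernatant from RAW-Dual macrophages was read after 20 hours for IRF by QuantiLuc luminescence and for NF-κB by QuantiBlue absorbance at 620 nm. The cells (50,000 cells/well in DMEM, 384-well plates, 37 °C, 5% CO2) had received 50 nL of library stock by pin tool and, 1 h later, a PRR agonist. Reporter activity is expressed relative to agonist-alone wells as fold change, and wells were flagged cytotoxic if IncuCyte confluency was under 70% of agonist controls in both mask sets.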

RAW-Dual [2] = test: NF-kB SEAP reporter activity, fold change vs agonist alone; cytotoxicity flag (confluency mask): not cytotoxic; higher = enhanced NF-kB activity
Summary of the method: as §1

RAW-Dual [3] = test: NF-kB SEAP reporter activity, fold change vs agonist alone; cytotoxicity flag (confluency mask): cytotoxic (confluency <70% of control); higher = enhanced NF-kB activity
Summary of the method: as §1

[4] = cytotoxicity flag (confluency mask): not cytotoxic, agonist: Imiquimod (TLR7) […]
[5] = cytotoxicity flag (confluency mask): not cytotoxic, agonist: MPLA (TLR4) […]
[6] = agonist: ODN 1826 (TLR9) 0.5 ug/mL
[7] = agonist: Pam2CSK4 (TLR2/6) 0.1 ug/mL
[8] = agonist: Pam3CSK4 (TLR2/1) 0.1 ug/mL
[9] = cytotoxicity flag (confluency mask): cytotoxic (confluency <70% of control), agonist: Imiquimod (TLR7) […]
[10] = cytotoxicity flag (confluency mask): cytotoxic (confluency <70% of control), agonist: MPLA (TLR4) […]

Q: What does the source list for `CC(=O)NC(CC(C)C)C(=O)NC(CC(C)C)C(=O)NC(C=O)CCCNC(=N)N` (stereo not drawn)?
A: NF-kB SEAP reporter activity (RAW-Dual [1]; [4]): 0.983; NF-kB SEAP reporter activity (RAW-Dual [1]; [5]): 1.09

Q: What does the source list for `CN1C2=C3N=c4ccccc4=C3CCN2C(=O)c2ccccc21`?
A: NF-kB SEAP reporter activity (RAW-Dual [1]; [4]): 1.62; NF-kB SEAP reporter activity (RAW-Dual [1]; [5]): 1.83

Q: What does the source list for `CN1C2=C3N=c4ccccc4=C3CCN2C(=O)c2ccccc21` (library stock concentration (final ~1000-fold dilution): 10 mM)?
A: NF-kB SEAP reporter activity (RAW-Dual [2]; agonist: LPS (TLR4) 0.1 ug/mL): 1.05; NF-kB SEAP reporter activity (RAW-Dual [2]; [6]): 0.339; NF-kB SEAP reporter activity (RAW-Dual [2]; [7]): 0.824; NF-kB SEAP reporter activity (RAW-Dual [2]; [8]): 1.1

Q: Which “NF-kB SEAP reporter activity” value (RAW-Dual [3]; agonist: LPS (TLR4) 0.1 ug/mL) does the source give for `Cc1cc2c(C(N)=O)cccc2n1-c1nc2c(c(NCc3ccccc3)n1)COCC2` (library stock concentration (final ~1000-fold dilution): 10 mM) here?
A: The value was 0.298.

Q: And the “NF-kB SEAP reporter activity” value (RAW-Dual [3]; [6])?
A: Its value is 0.325.

Q: What about the “NF-kB SEAP reporter activity” value (RAW-Dual [3]; [7]) of the same compound?
A: The value was 0.0795.

Q: And the “NF-kB SEAP reporter activity” value (RAW-Dual [3]; [8])?
A: Its value is 0.159.

Q: For `Cc1cc2c(C(N)=O)cccc2n1-c1nc2c(c(NCc3ccccc3)n1)COCC2`, which “NF-kB SEAP reporter activity” value (RAW-Dual [1]; [9]) is on record?
A: The value was 0.297.

Q: What about the “NF-kB SEAP reporter activity” value (RAW-Dual [1]; [10]) of the same compound?
A: The value was 0.302.

Q: With `CC(C)=CCC[C@](C)(O)[C@H]1CC[C@]2(C)[C@@H]3CCC4C(C)(C)[C@@H](O)CC[C@]4(C)[C@H]3C[C@@H](O)[C@@]12C` (stereo partly drawn) as the compound, how does the “NF-kB SEAP reporter activity” value (RAW-Dual [1]; [4]) read?
A: The value was 0.934.

Q: And the “NF-kB SEAP reporter activity” value (RAW-Dual [1]; [5])?
A: Its value is 1.14.

Q: Which “NF-kB SEAP reporter activity” value (RAW-Dual [2]; agonist: LPS (TLR4) 0.1 ug/mL) does the source give for `CC(C)=CCC[C@](C)(O)[C@H]1CC[C@]2(C)[C@@H]3CCC4C(C)(C)[C@@H](O)CC[C@]4(C)[C@H]3C[C@@H](O)[C@@]12C` (stereo partly drawn) (library stock concentration (final ~1000-fold dilution): 10 mM) here?
A: The value was 1.41.

Q: And the “NF-kB SEAP reporter activity” value (RAW-Dual [2]; [6])?
A: The value was 0.693.

Q: And the “NF-kB SEAP reporter activity” value (RAW-Dual [2]; [7])?
A: The value was 0.848.

Q: What about the “NF-kB SEAP reporter activity” value (RAW-Dual [2]; [8]) of the same compound?
A: Its value is 0.882.

Q: How did the “NF-kB SEAP reporter activity” value (RAW-Dual [1]; [4]) turn out when `O=c1cc(-c2ccc(O)cc2)oc2c(C3OCC(O)C(O)C3O)c(O)c(C3OC(CO)C(O)C(O)C3O)c(O)c12` (stereo not drawn) was run?
A: Its value is 1.02.

Q: And the “NF-kB SEAP reporter activity” value (RAW-Dual [1]; [5])?
A: The value was 1.05.

Q: How did the “NF-kB SEAP reporter activity” value (RAW-Dual [2]; agonist: LPS (TLR4) 0.1 ug/mL) turn out when `O=c1cc(-c2ccc(O)cc2)oc2c(C3OCC(O)C(O)C3O)c(O)c(C3OC(CO)C(O)C(O)C3O)c(O)c12` (stereo not drawn) (library stock concentration (final ~1000-fold dilution): 10 mM) was run?
A: The value was 1.45.

Q: What about the “NF-kB SEAP reporter activity” value (RAW-Dual [2]; [6]) of the same compound?
A: Its value is 1.03.

Q: And the “NF-kB SEAP reporter activity” value (RAW-Dual [2]; [7])?
A: Its value is 1.08.

Q: What about the “NF-kB SEAP reporter activity” value (RAW-Dual [2]; [8]) of the same compound?
A: Its value is 1.08.

Q: `CCn1cc(-c2cccc(C(F)(F)F)c2)c2sc(C(=N)NC3CCS(=O)(=O)CC3)cc2c1=O` (library stock concentration (final ~1000-fold dilution): 10 mM) was tested. Which “NF-kB SEAP reporter activity” value (RAW-Dual [3]; agonist: LPS (TLR4) 0.1 ug/mL) did it give?
A: The value was 3.13.

Q: And the “NF-kB SEAP reporter activity” value (RAW-Dual [3]; [6])?
A: The value was 0.721.

Q: What about the “NF-kB SEAP reporter activity” value (RAW-Dual [3]; [7]) of the same compound?
A: Its value is 1.15.

Q: And the “NF-kB SEAP reporter activity” value (RAW-Dual [3]; [8])?
A: The value was 1.12.

Q: For `CCn1cc(-c2cccc(C(F)(F)F)c2)c2sc(C(=N)NC3CCS(=O)(=O)CC3)cc2c1=O`, which “NF-kB SEAP reporter activity” value (RAW-Dual [1]; [9]) is on record?
A: The value was 1.33.

Q: And the “NF-kB SEAP reporter activity” value (RAW-Dual [1]; [10])?
A: Its value is 2.16.

Q: Which “NF-kB SEAP reporter activity” value (RAW-Dual [2]; agonist: LPS (TLR4) 0.1 ug/mL) does the source give for `CCCNC(=O)C1OC1C(=O)NC(C(=O)N1CCCC1C(=O)OC)C(C)CC` (stereo not drawn) (library stock concentration (final ~1000-fold dilution): 10 mM) here?
A: Its value is 1.06.

Q: What about the “NF-kB SEAP reporter activity” value (RAW-Dual [2]; [6]) of the same compound?
A: The value was 0.881.

Q: And the “NF-kB SEAP reporter activity” value (RAW-Dual [2]; [7])?
A: The value was 0.854.

Q: What about the “NF-kB SEAP reporter activity” value (RAW-Dual [2]; [8]) of the same compound?
A: The value was 0.799.

Q: How did the “NF-kB SEAP reporter activity” value (RAW-Dual [1]; [4]) turn out when `CCCNC(=O)C1OC1C(=O)NC(C(=O)N1CCCC1C(=O)OC)C(C)CC` (stereo not drawn) was run?
A: Its value is 0.821.

Q: And the “NF-kB SEAP reporter activity” value (RAW-Dual [1]; [5])?
A: Its value is 1.04.
